A number with no mark means an inactive call. How the calls were made is not given here.
Each compound was assayed against Pantothenate synthetase (Mycobacterium tuberculosis (strain ATCC 25618 / H37Rv)) (UniProt P9WIL5) (assay: Recombinant Mtb pantothenate synthetase (PanC) inhibitors, coupled enzyme, confirmatory (AID 375;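 further: 0% = full reaction with vehicle and 100% = no enzyme background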)). Settings: coupled enzyme assay; at 10 µM, hits give high values.
Pantothenate synthetase (Mycobacterium tuberculosis (strain ATCC 25618 / H37Rv)), sequence (P9WIL5 whole entry, looked up): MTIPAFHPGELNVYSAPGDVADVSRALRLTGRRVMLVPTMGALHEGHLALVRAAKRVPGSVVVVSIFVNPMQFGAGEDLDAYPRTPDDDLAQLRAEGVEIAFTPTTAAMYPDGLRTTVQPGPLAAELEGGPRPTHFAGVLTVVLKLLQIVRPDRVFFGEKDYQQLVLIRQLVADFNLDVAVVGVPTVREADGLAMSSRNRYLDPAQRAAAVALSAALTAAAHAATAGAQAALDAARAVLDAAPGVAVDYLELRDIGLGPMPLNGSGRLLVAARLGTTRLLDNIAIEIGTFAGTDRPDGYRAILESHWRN
Compound `Cc1cc(O)c(C2(C(F)(F)F)NCCNC2=O)cc1C` (stereo not given) has an inhibition of 5%. `COc1ccc(CCNS(=O)(=O)c2ccc3c(c2)CCN3C(=O)CCC(=O)O)cc1OC` showed an inhibition of 0%. Work on `COc1ccccc1OCc1ccc(C(=O)OCC2CCCO2)o1` (stereo not given) yielded an inhibition of 0%. `Cc1cc(C(C)(C)C)c(O)c(C)c1CC1=NCCN1` gave an inhibition of 0%. With `CCc1nc2sc3c(c2c(=O)o1)CCCC3` the inhibition was 0%. Compound `CCC(Oc1ccccc1)C(=O)Nc1ccccc1OC` (stereo not given) has an inhibition of 0%. With `Cc1cc2c(c(=O)n1C)C(Cc1ccccc1)C(C#N)=C(N)O2` (stereo not given) the inhibition was 3%. `CCOc1ccc2nc(SCC(=O)N3CCCCCC3)c(C#N)cc2c1` gave an inhibition of 0%. `COC(=O)c1cc(O)c(OCc2ccccc2)c(O)c1` was tested, and the inhibition was 0%. Work on `C=CCSC1=C(C#N)C(c2ccccc2OCC)CC(=O)N1` (stereo not given) yielded an inhibition of 0%. `Cn1cc(C(=O)NC2CCCCCCC2)c(=O)c2cc(S(=O)(=O)N3CCCC3)ccc21` showed an inhibition of 0%. Work on `COc1ccc(NC(=O)CCCN2C(=O)C3C4C=CC(C4)C3C2=O)c(OC)c1` (stereo not given) yielded an inhibition of 2%. `CCCC1(CCC)NC(=O)NC1=O` showed an inhibition of 0%. Work on `O=C(NC1(C(=O)NC2CCCCC2)CCCCC1)c1ccc2c(c1)OCO2` yielded an inhibition of 3%. Work on `COc1ccccc1NC(=O)Cn1nnc(-c2ccccc2NC(=O)c2ccco2)n1` yielded an inhibition of 0%. For `C(=N/n1c2ccccc2c2ccccc21)/c1ccco1`, the inhibition was 0%. With `Cc1ccc(Cc2c(C)nc3c(C(=O)O)cnn3c2C)cc1` the inhibition was 4%. `COc1cc2c(cc1OC)-c1nnc(-c3cccs3)n1C(C)(C)C2` was tested, and the inhibition was 0%. For `O=C(Cn1nc(Cc2cccnc2)c2ccccc2c1=O)Nc1ccc2c(c1)OCO2`, the inhibition was 0%. `Fc1ccc(-c2ccc(-c3nn4c(-c5ccco5)nnc4s3)o2)cc1` showed an inhibition of 14%. `COc1ccc(S(=O)(=O)N2CCN(c3ccc(C)cc3C)CC2)cc1OC` showed an inhibition of 3%. `NC(=O)C1(N2CCCCC2)CCN(CC(=O)Nc2cc(Cl)ccc2Cl)CC1` showed an inhibition of 3%. `CCOC(=O)N1CCN(c2c(N3CCN(c4ccccn4)CC3)c(=O)c2=O)CC1` gave an inhibition of 0%. Compound `COc1ccccc1-c1nnc(SCc2ccccn2)n1C` has an inhibition of 0%. In the case of `COc1ccc(C2C(=O)N(C3CCCCC3)CC(=O)N2Cc2ccco2)cc1` (stereo not given), the inhibition is reported as 6%. Work on `COc1ccccc1-c1cn[nH]c(=S)n1` yielded an inhibition of 11%. In the case of `COc1cc(S(=O)(=O)N(C)C)ccc1F`, the inhibition is reported as 1%. With `O=C(CSc1nc2c(c(=O)n1-c1ccc(F)cc1)SCC2)NCC1CCCO1` (stereo not given) the inhibition was 6%. Work on `COc1ccc2cc(C#N)c(NC(C)C)nc2c1` yielded an inhibition of 0%. Compound `O=C(Nc1nc2c(s1)CCc1ccccc1-2)c1cccs1` has an inhibition of 8%. Work on `Cc1cc(NS(=O)(=O)c2ccc(NC(=O)COc3ccccc3C(C)C)cc2)no1` yielded an inhibition of 0%. Compound `O=C(CNCC1CCCO1)Nc1ccccc1-n1cccc1` (stereo not given) has an inhibition of 2%. In the case of `O=C(CSc1nnc(-c2ccncc2)n1-c1ccc(F)cc1)NC(=O)NCc1ccco1`, the inhibition is reported as 0%. `CCCS(=O)(=O)N1CCC(C(=O)N2CCCC2)CC1` gave an inhibition of 7%. In the case of `O=C(CSc1nnc(-c2ccccc2)o1)NC1CCCCC1`, the inhibition is reported as 0%. Compound `CCCCN(C)C(=O)c1ccc(CS(=O)(=O)c2ccccc2C)o1` has an inhibition of 2%. Work on `c1ccc(N2CCN(Cc3cn4cccnc4n3)CC2)cc1` yielded an inhibition of 3%. `CCOc1ccc(C2C(C#N)=C(N)Oc3cc(C)n(CCN(C)C)c(=O)c32)cc1OCC` (stereo not given) was tested, and the inhibition was 0%. For `CCOC(=O)c1c(C)oc2ccc(OCC(N)=O)cc12`, the inhibition was 0%. `CCN(CC)c1ccc(NC(=O)CN2C(=O)CC(C)(C)S(=O)(=O)c3ccccc32)c(C)c1` showed an inhibition of 0%.

— PubChem BioAssay
